In PubChem BioAssay AID743279 (National Center for Advancing Translational Sciences (NCATS), 2014):
Screen size: about 360,000 compounds; about 17,000 (4.7%) were called active. Not shown: some 5% with an inconclusive outcome. No stated cut-off is given here; in the data, active means activity change below about -50%; inconclusive means mostly about -30% to -49%; inactive means weaker than that. What follows is part of a selection rich in actives, with near analogues and random picks from the rest.

Experiment: qHTS for Inhibitors of Inflammasome Signaling: IL-1-beta AlphaLISA Primary Screen
Details: THP-1 LPS/ATP IL-1B secretion, 16 h; at 57.5 µM, active compounds read low
Summary of the method: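 Secreted IL-1B measured by AlphaLISA bead assay after 16 h compound exposure of THP-1 cells; compounds (final up to 57.5 uM) added 1 h before LPS (250 ng/mL) and ATP (1.25 mM) stimulation; lower signal means less secretion.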
On the % scale 0 is the no-effect control and ±100 the full control effect.

Activity change, inactive:
C=CCn1c(CCNC(=O)c2ccccc2F)nnc1SCC(=O)Nc1ccc(OC)cc1 0.328%, CCOC(=O)C1=CC[C@@H](c2ccccc2)N(S(=O)(=O)c2ccc(C)cc2)[C@H]1c1cccc(OC)c1 2.13%, O=C(NN=Cc1ccc2c(c1)CCC2)c1ccccc1O -24.6%, CCCNC(=O)C1(C)CCCN(Cc2cccc(C(F)(F)F)c2)C1 (stereo not drawn) -10.2%, CCCCN1Cc2c(nc3cc(-c4ccccc4)[nH]n3c2=O)C1=O 13%, Cc1ccc(S(=O)(=O)N2CCOCC2)cc1C(=O)Nc1ccccc1N1CCCC1 -1.43%, O=C1CSC(=S)N1c1ccc(Cl)c(Cl)c1 7.49%, O=C(/C=C/c1c(F)cccc1Cl)Nc1nn[nH]n1 19.3%, COc1ccccc1NC(=O)Nc1nc(CC(=O)Nc2ccccc2F)cs1 -1.21%, Nc1scc(-c2ccncc2)c1Cl -0.276%, CCCNC(=O)C1(C)CCN(C(=O)c2ccc(F)cc2Cl)C1 (stereo not drawn) 16.4%, COc1ccc(NC(=O)N(C)C[C@H]2Oc3ncc(C#C[C@@H](C)O)cc3C(=O)N([C@H](C)CO)C[C@H]2C)cc1 -13.1%, Cc1ccc(Cc2c(-c3ccccc3)nc3ccc(Cl)cn23)cc1 1.06%, CC(=O)NC(c1ccccc1)c1nc(-c2cccc(C(C)C)c2)cs1 (stereo not drawn) -14.5%, Cc1ccc(S(=O)(=O)N(C)c2nc3ccccc3n3c(C(C)C)nnc23)cc1 9.42%, Cc1cc(Br)ccc1NC(=O)c1cnc(N2CCN(c3ccccn3)CC2)c2ccccc12 1.57%, CC1CCN(C(=O)c2ccccc2NC(=O)Cc2ccccc2)CC1 29.6%, COC(=O)[C@]12CCCCC=C1N(Cc1ccc3c(c1)OCO3)C(=O)[C@H](CC(=O)N1CCOCC1)C2 -18.3%, COc1ccc(CCN(C(=O)COc2ccccc2)c2nc(-c3ccccc3)cs2)cc1OC -19.6%, CN(NC(=O)c1ccccc1F)c1nc(C(F)(F)F)nc2ccccc12 94.2%, COc1cnn(-c2ccc([N+](=O)[O-])cc2)c(=O)c1Cl -16.9%, O=C(/C=C/c1ccc(Cl)cc1Cl)NCc1ccco1 -10.5%, Cc1ccc(NS(=O)(=O)c2ccc(C(C)(C)C)cc2)cn1 1.59%, CCCS(=O)(=O)NC(=O)C1(C)CCCN(C(=O)c2ccnc(Cl)c2)C1 (stereo not drawn) 15.3%, COc1ccc(NC(=O)CN(C)C(=O)CNC(=O)C2CCCCC2)cc1, CC(=O)CSc1nc(CCc2ccccc2)c(C#N)c(=O)[nH]1 3.36%, C=C(C)C1CC=C(C)/C(=N\NC(=O)CNc2ccccc2OC)C1 (stereo not drawn) -1.86%, CC(C)CN(C(=O)Cn1c(=O)cnc2ccccc21)C1CCS(=O)(=O)C1 (stereo not drawn) 5.99%, O=C1NC(O)CCN1C1CC(O)C(CO)O1 (stereo not drawn) 0%, CCOC(=O)Cc1csc(NC(=O)CSc2ccc(Br)cc2)n1 35.1%, CCc1ccc(OC2(C)CCN(CCOc3ccc(C)cc3)C2)cc1 (stereo not drawn) -10%, COc1ccc(NC2CCCN(C(=O)c3ccccc3-c3ncc[nH]3)C2)cc1 (stereo not drawn) 20.4%, O=C(Nc1ccccc1-c1nc2ccccc2[nH]c1=O)c1cccs1 7.39%, NC1=NC(=O)C2(COC(c3ccccc3Cl)OC2)S1 (stereo not drawn) -5.39%, C[C@@H]1CN([C@H](C)CO)C(=O)CCCn2cc(nn2)CO[C@H]1CN(C)S(=O)(=O)c1ccc(Oc2ccccc2)nc1 17.8%, C[C@@H]1CN([C@@H](C)CO)C(=O)c2c(c3ccccc3n2C)-c2ccccc2CO[C@H]1CN(C)C(=O)C1CC1 23%, COc1ccc(C2CC(c3cccs3)=NN2C(=O)COC(=O)c2cc3ccccc3cc2O)cc1OC (stereo not drawn) 12.7%, CC1(C(=O)Nc2cccc(Oc3ccccc3)c2)CCN1Cc1ccccc1Cl (stereo not drawn) -0.171%, COC(=O)c1ccc2nc(-c3ccc(F)cc3)c(Cc3ccc(C)cc3)n2c1 14.8%, C/C(=N/Nc1nc(-c2ccccc2)c(CC(=O)O)s1)c1ccccc1 -6.09%, Cc1cc(F)ccc1S(=O)(=O)Nc1ccc(C(=O)N(C)Cc2ccco2)cc1 -8.26%, CSc1ccc(CCNC(=O)CS(=O)(=O)Cc2nc(-c3ccccc3F)oc2C)cc1 9.85%, CCN(CC(=O)NCCCN1CCOCC1)S(=O)(=O)c1cc(Cl)ccc1Cl -11.7%, CC(C)(C)C(=O)c1c(N)[nH]c(C(=O)c2ccccc2)c1-c1ccc(F)cc1 19.8%, CCc1nc(C)cn1S(=O)(=O)c1cc(OC)c(C)cc1C 30.3%, O=C(NCCOc1ccccc1Cl)C(=O)Nc1ccccc1, CC1=CC(=NNS(=O)(=O)c2ccc([N+](=O)[O-])cc2)CC(C)(C)C1 8.3%, COc1ccc(OC)c(C(O)c2ncc(-c3cccc(C(F)(F)F)c3)[nH]2)c1 (stereo not drawn) 0%, O=C(C(=O)N1CCC(c2ccccc2)CC1)c1ccccc1 27.9%

Activity change, active:
Cc1cc(C)nc(S/C=C/C(=O)c2ccccc2)n1 -104%, CC(=O)Oc1ccc(N(C(C)=O)S(=O)(=O)c2ccc3ccccc3c2)cc1Br -50%, N#C/C(=C\c1ccccc1C(F)(F)F)C(=O)Nc1ccccc1F -50.4%, CCOCCCN(C)C1CCN(C(=O)c2oc3ccccc3c2NC(=O)COc2cccc(C)c2)CC1 -84%, COc1cccc2sc3cc(NCC[C@@H]4CCCN4C)ccc3c(=O)c12 -71.4%, NS(=O)(=O)c1ccc(CNC(=O)c2cccc(Oc3ccccc3)c2)cc1 -74.2%, CC(=O)Nc1ccc(-c2csc(NC(=O)Nc3ccccc3)n2)cc1 -57.5%, c1ccc2cc3c(NCCN4CCOCC4)ccnc3cc2c1 -83.2%, COc1ccc(OC)c(NC(=O)C2(C)CCN2C(=O)Cc2ccccc2)c1 (stereo not drawn) -87.1%, C/C=C/c1ccc(OCCCCN2CCC(C)CC2)c(OC)c1 -54%, N#C/C(=C/c1ccc(N2CCCCC2)o1)C(=O)NCCc1c[nH]c2ccccc12 -56.8%, Cc1ccc(Nc2cc(C)nc3c(C)ccc([N+](=O)[O-])c23)cc1 -61.1%, O=C(c1ccc(CS(=O)Cc2ccccc2Cl)o1)N1CCN(c2ccccc2)CC1 (stereo not drawn) -50.4%, Nc1nc(Nc2ccccc2F)nc(NC2CCCCC2)c1[N+](=O)[O-] -71.1%
